Source: PubChem BioAssay (several laboratories)
In the library only some 1.5% were active in any assay of this set; here they are far more common.
Bcl-xL primary: Bcl-xL (human) inhibition; Q07817; GST-Bcl-xL / FITC-Bim BH3 peptide fluorescence polarization; inhibition, % at 10.9 µM; actives 0.7% (n = 320,000); AID 2129;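 active = inhibition above the mean of all tested compounds plus 3 SD, cutoff set per campaign, cut at about 30% in these data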;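 note: 0% = DMSO wells and 100% = unlabeled Bim-BH3 peptide competitor; inhibitors lower millipolarization by displacing the labeled peptide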
EBV gp42 block: blocks Epstein-Barr virus glycoprotein 42 binding; Q1HVG2; Fluorescence polarization binding assay, mP read-out; AID 1085; inhibition, % (tested at 21.74 µM); actives 0.42% (n = 220,000); in the data active = inhibition above about 50%
Target sequence (Q1HVG2 whole entry, looked up): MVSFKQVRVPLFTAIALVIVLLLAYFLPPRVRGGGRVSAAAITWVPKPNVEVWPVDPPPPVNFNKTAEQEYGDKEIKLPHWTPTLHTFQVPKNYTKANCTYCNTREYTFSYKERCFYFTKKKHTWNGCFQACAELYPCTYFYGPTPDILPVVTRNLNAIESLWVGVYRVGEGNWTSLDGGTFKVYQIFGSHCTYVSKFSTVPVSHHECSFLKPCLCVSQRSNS
MCL1 BIM primary: inhibitors of human MCL1 binding to BIM-BH3 peptide; Q07820; GST-MCL1 / FITC-Bim-BH3 fluorescence polarization; inhibition, % at 10.9 µM; actives 0.68% (n = 320,000);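 active = inhibition above the mean inhibition of all tested compounds plus 3 SD, set per campaign, cut at about 40% in these data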;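 note: 0% = DMSO wells and 100% = unlabeled Bim-BH3 peptide control; higher means more loss of mP so more displacement of Bim peptide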
Target sequence (Q07820 whole entry, looked up): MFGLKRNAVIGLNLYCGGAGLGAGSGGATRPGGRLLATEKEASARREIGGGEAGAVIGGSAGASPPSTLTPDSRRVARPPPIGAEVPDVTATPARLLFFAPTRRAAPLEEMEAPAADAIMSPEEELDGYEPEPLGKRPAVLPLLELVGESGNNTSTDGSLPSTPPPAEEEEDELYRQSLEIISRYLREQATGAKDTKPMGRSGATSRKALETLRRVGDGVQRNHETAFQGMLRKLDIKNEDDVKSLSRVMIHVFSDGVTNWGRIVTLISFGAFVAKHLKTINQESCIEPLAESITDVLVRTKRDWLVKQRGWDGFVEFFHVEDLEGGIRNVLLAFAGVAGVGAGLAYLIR
MEX-5 binding: C. elegans MEX-5 TCR-2 RNA binding activity | MEX-5/FITC-TCR2 RNA binding, fluorescence polarization; stronger effect = lower value | actives 0.38% (n = 300,000) | activity score (negative = inhibition of binding), % at 10 µM;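 active = inhibition past about -25% in most replicates, and total fluorescence under double the plate's negative control median, limit read from the data; inconclusive = replicates evenly split on the limit, or fluorescence at least double controls; inactive = too little inhibition in most replicates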;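 note: 0% = DMSO and -100% = 5 µM competing unlabeled TCR2 RNA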
GLD-1 TGE inh: GLD-1-TGE RNA interaction inhibition (C. elegans); Q17339; inhibition, % at 5.96 µM; actives 0.44% (n = 320,000); purified GLD-1 + fluorescein TGE RNA, fluorescence polarization; AID 2280;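 active = percent inhibition above a per-plate cutoff, the plate mean of test compounds plus 3 SD, cut at about 30% in these data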;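 note: 0% = DMSO wells with GLD-1 and probe and 100% = wells lacking GLD-1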
eLon inh: inhibits E. coli Lon protease | inhibition, % at 7.94 µM | actives 0.42% (n = 360,000) | P0A9M0 | purified E. coli Lon protease, fluorescence polarization; in the data active = inhibition above about 13%, passing the limit was not always enough;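 note: 0% = enzyme with probe and DMSO and 100% = no enzyme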
Bcl-xL conf: counter-screen for MCL1 inhibitors: confirmation of human Bcl-xL inhibitors. actives 54% (n = 1,700). shares compounds with MCL1 BIM primary. AID 2166. inhibition, % at 10.9 µM. GST-Bcl-xL / FITC-Bim BH3 peptide FP binding;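 active = inhibition above a cutoff equal to the mean inhibition of all tested compounds plus 3 SD, cut at about 30% in these data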;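 note: 0% = DMSO wells and 100% = unlabeled Bim BH3 control peptide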
MCL1 BIM confirm: MCL1-BIM-BH3 interaction inhibition, confirmation. shares compounds with MCL1 BIM primary. GST-MCL1 / FITC-Bim-BH3 fluorescence polarization. inhibition, % at 10.9 µM. actives 61% (n = 1,700);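 active = inhibition above the average of all tested compounds plus 3 SD, cut at about 40% in these data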;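 note: 0% = DMSO wells and 100% = unlabeled Bim-BH3 control peptide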
An asterisk follows results filed as active; ? = inconclusive; . = no result given; + = active, no number.

SMILES	Bcl-xL primary	EBV gp42 block	MCL1 BIM primary	MEX-5 binding	GLD-1 TGE inh	eLon inh	Bcl-xL conf	MCL1 BIM confirm
CC1=NN(c2cccc(C(=O)O)c2)C(=O)/C1=C\C=C\c1ccco1	26.4	17.9	80.8*	-26.8*	-1.6	-8.0	30.3*	68.5*
CCOC(=O)c1[nH]c2ccc(Cl)cc2c1NC(=O)/C=C/c1ccc2c(c1)OCO2	0.1	-26.5	-1.4	-1.1	0.1	-4.5	.	.
CN(C)c1ccc(N2C(=O)CSC2=S)cc1	38.5*	-11.0	45.6*	3.3	-0.2	-2.3	14.2	12.7
CCOC(=O)c1ccccc1NC(=O)N1CCn2c(C)ccc2C1CC (stereo not drawn)	62.2*	-14.1	62.9*	-8.4	33.2*	3.7	35.5*	38.7
Cc1ccc2nc(SCC(=O)Nc3nonc3C)[nH]c2c1	-5.6	.	-1.2	6.4	14.7	5.1	.	.
CCc1oc2ccccc2c1C(=O)c1cc(Br)c(O)c(Br)c1	0.7	-6.4	62.3*	-5.5	3.4	0.7	4.3	11.6
CCCCc1ccc(NC(=O)Nc2cc(C)nn2C)cc1	5.0	.	68.0*	1.2	-5.7	1.7	-0.6	5.3
CCCc1nnc(NC(=O)CCC(=O)NC2CCCCCC2)s1	-0.6	.	-3.6	-2.0	5.4	-13.8	.	.
O=C(CSc1nc(-c2ccccc2)cc(=O)[nH]1)N1CCOCC1	5.7	-24.4	48.3*	-0.7	9.6	-11.4	10.3	2.7
Cc1ccc(N(CC(=O)NC(C)C)C(=O)CCC(=O)Nc2nccs2)c(C)c1	2.3	.	0.3	3.5	6.1	-3.1	.	.
COC(=O)CCCCC1SCC(NC(=O)OC)C1NC(=O)OC (stereo not drawn)	6.2	-7.2	48.7*	0.7	-2.6	4.8	5.4	2.1
Cc1cc(N)n(-c2ccccn2)n1	3.6	-13.4	0.4	5.5	-1.2	8.7	.	.
CCC(C)[C@H]1CNCCN1CCC12CC3CC(CC(C3)C1)C2 (stereo partly drawn)	4.6	.	4.6	.	8.8	-5.3	.	.
Cc1nn(-c2ccccc2)c(Cl)c1/C=N/Nc1ccc(S(=O)(=O)Nc2ccccc2C(=O)O)cc1[N+](=O)[O-]	23.3	73.0*	53.8*	-0.1	7.7	-5.4	19.9	27.4
O=C(NCC1CCCO1)c1cc(-c2ccc(F)cc2)no1 (stereo not drawn)	3.3	.	4.2	-2.5	7.6	-5.8	.	.
CCCCC[C@@H](C)N1C[C@@H](COCc2ccccc2)Oc2cc(N3CCC[C@@H]3COC)ccc2S1(=O)=O	.	.	.	.	.	-10.1	.	.
CCC(=O)Nc1ccc(C(=O)COC(=O)c2nc3nccc(C)n3n2)cc1	2.9	.	53.9*	.	8.4	-14.5	1.2	52.3*
N#CC1=C(N)C(C#N)(C#N)C(c2ccc[nH]2)C2CCCC=C12 (stereo not drawn)	66.8*	8.3	72.4*	-17.5	77.5*	8.1	38.9*	26.9
CSc1ccc(C2C(C#N)=C(N)Oc3cc4c(cc32)OCO4)cc1 (stereo not drawn)	6.9	-1.7	43.4*	-0.9	-1.5	1.4	3.3	6.6
COc1ccc(C(NC(C)=O)c2cc(Cl)c3cccnc3c2O)cc1 (stereo not drawn)	12.7	.	15.2	-2.8	-3.5	3.3	.	.
COCC(=O)NCCc1ccc(S(N)(=O)=O)cc1	-1.0	16.8	-6.7	-5.1	-1.9	-5.4	.	.
O=[N+]([O-])c1c(NCCO)cc(N2CCC3(CC2)OCCO3)c2nonc12	-1.3	0.4	-2.0	-1.6	-11.8	-3.6	.	.
CCc1ccc(O)c(N=Cc2ccccc2O)c1	5.6	-41.1	2.0	0.6	5.7	-9.2	.	.
CC1CCN(CC(=O)N2c3ccccc3CC2C)CC1 (stereo not drawn)	5.5	-20.4	1.5	-1.7	-0.5	-2.5	.	.
O=C(NCc1nnc2c(C(F)(F)F)cc(Cl)cn12)c1cccs1	0.6	.	-0.4	-0.7	1.4	2.9	.	.
SMILES	Bcl-xL primary	EBV gp42 block	MCL1 BIM primary	MEX-5 binding	GLD-1 TGE inh	eLon inh	Bcl-xL conf	MCL1 BIM confirm
N#CC1=C(N)C(C#N)(C#N)C(c2cccnc2)C2CCCC=C12 (stereo not drawn)	84.2*	49.1	81.0*	-26.3*	59.7*	.	75.0*	84.9*
O=c1cc(CN2CCOCC2)c2ccc(O)c(O)c2o1	4.9	.	6.1	-4.4	-2.6	-1.5	.	.
CC(OC(=O)c1ccc(Cl)nc1)C(=O)Nc1ccc(S(=O)(=O)N2CCCC2)cc1 (stereo not drawn)	-6.3	.	-1.5	-0.8	10.6	-4.7	.	.
Cc1ccc(C)n1-c1ccccc1N	92.3*	6.0	86.8*	-21.3	99.3*	.	-123.4	-193.8
CC[C@]1(C(=O)OC)[C@H]2C(=O)N(Cc3ccccc3)C(=O)[C@H]2[C@H]2CN=C(SC)N21	.	.	.	.	.	2.2	.	.
NC(=O)Cn1c(=O)n(Cc2ccco2)c(=O)c2c3c(sc21)CCCCC3	33.8*	18.0	77.2*	1.4	5.9	-7.2	31.4*	76.5*
Nc1c(C(=O)C2CC2)sc2nc(-c3cccs3)cc(C(F)(F)F)c12	11.3	-111.3	71.5*	?	-36.4	-221.8	13.0	-17.4
Cc1oc(-c2ccc(-c3ccccc3)cc2)nc1CN(CCO)C(C)C	2.4	.	3.3	2.5	3.7	-1.4	.	.
O=C(O)c1ccccc1NS(=O)(=O)c1cccc(-n2sc3ccccc3c2=O)c1	23.4	.	55.9*	-49.9*	9.9	14.2	35.0*	68.3*
OCC(Cc1ccccc1)Nc1c2ccccc2nc2ccccc12 (stereo not drawn)	27.8	15.9	40.1*	-1.9	15.7	12.5	21.6	24.3
CCOc1ccc(C(=O)N/N=C/c2ccc(-c3ccc(S(=O)(=O)Nc4ncccn4)cc3)o2)cc1	9.1	33.3	9.2	3.9	-0.3	11.8	.	.
CC1CCCCN1C(=O)COC(=O)C1CCN(S(=O)(=O)c2c(Cl)cccc2Cl)CC1 (stereo not drawn)	-7.5	.	-18.3	-4.6	-3.0	2.3	.	.
COc1ccc(C2C=C(c3ccccc3)Nc3nc(NC(C)=O)nn32)cc1 (stereo not drawn)	58.0*	57.7*	60.0*	-11.5	40.0*	.	59.5*	79.7*
CCN(CC)C(=O)CSc1ncnc2c(-c3cccs3)nsc12	35.0*	-15.2	63.9*	.	16.5	-16.0	13.8	31.9
COc1cc(O)c(C(C)=O)c(OC)c1	.	.	.	.	.	4.1	.	.
COC(=O)c1cc2n3ccccc3c(C)c(-c3ccccc3)c-2c1C(=O)OC	110.5*	103.5*	119.5*	?	85.7*	38.2	111.2*	139.8*
CC(C)Oc1ccc(CC(=O)NNC(=S)Nc2ccccc2)cc1	6.7	-0.1	185.6*	-2.2	0.3	-10.1	-29.0	-53.3
O=C(NCc1ccco1)c1c2c(nc3ccccc13)CCC2	21.8	61.9*	58.0*	-0.7	10.0	-7.7	29.6	67.9*
